Results as given in PubChem BioAssay (NCI).
“And” between values parts separate entries of the source, which are not always exact repeats. Equal values may be shown once. Compounds without any hit were thinned out: in the full panel of roughly 83,000, 20% have a hit.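 The endpoint reported here, percent growth, reads 100 for growth as untreated, 0 for no net growth and -100 for all cells dead.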 Unmarked numbers belong to inactive results. The source made the active and inactive calls.

These compounds were tested on ACHN renal (assay: NCI-60 one-dose screen, 48 h (100 = growth as untreated, 0 = no growth, -100 = all killed)). Details: 4.75 µM.
Procedure: Growth inhibition of the ACHN human tumor cell line is measured as a screen for anti-cancer activity. Cells are grown in 96 well plates and exposed to the test compound for 48 hours. Compounds are tested at a single concentration, which is 10^-5 M for most compounds. The reported endpoint is percent growth (GI% or GIPRCNT), where numbers from 0 - 100% represent growth inhibition, and numbers from -100% - 0 represent cell death. For example, a value of 40 represents 60% growth inhibition. A value of 0 means no net growth occurred over the course of the experiment. A value of -40 indicates 40% of cells at the beginning of the experiment died by the end of the experiment. A value of -100 means all cells are dead at the end of the experiment.
NCI-60 Human Tumor Cell Lines Screen was performed using the standard one-dose NCI protocol, which is described in more detail at https://dtp.cancer.gov/discovery_development/nci-60/default.htm.
Compounds with GIPRCNT values below 10 were considered active. Activity score was based on GIPRCNT using the following formula: […]
Score is 0 for GIPRCNT values of 100 or above, 50 for GIPRCNT values of 0, and 100 for GIPRCNT values of -100.

| SMILES | growth |
| --- | --- |
| CC(=O)OCC1OC([S-])C(OC(C)=O)C(OC(C)=O)C1OC(C)=O.[Au+].c1ccc(CN2[CH-]N(Cc3ccccc3)C(c3ccccc3)=C2c2ccccc2)cc1 | -18.5% (active) |

Same assay, conditions: 10 µM

| SMILES | growth |
| --- | --- |
| CC(=O)OCC1OC([S-])C(OC(C)=O)C(OC(C)=O)C1OC(C)=O.[Au+].c1ccc(CN2[CH-]N(Cc3ccccc3)C(c3ccccc3)=C2c2ccccc2)cc1 | -39.3% (active) |

Same assay, conditions: 10 µM unless noted

| SMILES | growth |
| --- | --- |
| CC1=C(C)C(=O)O[C@@H]([C@](C)(O)[C@]2(O)CC[C@@]3(O)[C@@H]4C[C@H]5O[C@]56CC=CC(=O)[C@]6(C)[C@H]4CC[C@]23C)C1 | -72.4% (active) |
| N#CC(N)c1ccccc1 (stereo not given) | 105% |
| CC1(C)C2CCC1(CS(=O)(=O)O)C(=O)C2 (stereo not given) | 95.9% and 105% |
| Nc1ccc(P(=O)(O)O)cc1 | 98.7% and 105% |
| C=CCOC(=O)C(Br)CC (stereo not given) | 100% |
| C[C@]12CCc3sc(Nc4ccc(O)cc4)nc3C1=CC[C@@H]1[C@@H]2CC[C@]2(C)C(=O)CC[C@@H]12 | -17.3% (active) |
| CCCC(C)SP(=S)(SC(C)CCC)SC(C)CCC (stereo not given) | 113% |
| C/C(=C(\c1ccc(OCCN2CCOCC2)cc1)c1ccc(OC(=O)Cc2ccccc2)cc1)c1ccc(Cl)cc1 | 112% |
| COC[C@H]1OC(=O)c2coc3c2[C@@]1(C)C1=C(C3=O)[C@@H]2CCC(=O)[C@@]2(C)C[C@H]1OC(C)=O | 42.2% |
| CCN(CC)CCn1c(=O)n(C)c2ccccc21 | 114% |
| CC/C(=C(\c1ccc(OCCN2CCOCC2)cc1)c1ccc(OC(=O)Cc2ccccc2)cc1)c1ccc(Cl)cc1 | 117% |
| O=C1NC(=O)C(=C/C=C/c2ccccc2)C(=O)N1 | 2.5% (active) |
| O=C/C=C/c1ccco1 | 109% |
| C[C@@H]1C/C=C\C(=O)O[C@H](/C=C/C#C/C=C/C(C)(C)[C@@H](O)c2cccc(O)c2Br)[C@@H](C)/C=C/[C@H](C)C[C@H](OC(N)=O)C1 | 35% |
| c1ccc2c(c1)O[As](O[As]1Oc3ccccc3O1)O2 | 59.3% |
| CC[C@H](C)[C@H](NC(=O)[C@H]1CCCCN1C)C(=O)N(C)[C@H](C[C@@H](OC(C)=O)c1nc(C(=O)N[C@@H](Cc2ccccc2)C[C@H](C)C(=O)O)cs1)C(C)C | 14.3% |
| CC[C@H](C)[C@H]1O[C@]2(C=C[C@@H]1C)C[C@@H]1C[C@@H](C/C=C(\C)[C@@H](O[C@H]3C[C@H](OC)[C@@H](O[C@H]4C[C@H](OC)[C@@H](NC)[C@H](C)O4)[C@H](C)O3)[C@@H](C)/C=C/C=C3\CO[C@@H]4[C@H](O)C(C)=C[C@@H](C(=O)O1)[C@]34O)O2 | -33.9% (active) |
| C[N+]1(CC#CC[N+]2(C)CCCC2)CCCC1 | 108% |
| CC1(C)C=Cc2c(ccc3c2[N+]([O-])=C2C3=C[C@@]34NC(=O)[C@]5(CCCN5C3=O)C[C@@H]4C2(C)C)O1 | 39.7% |

| SMILES | growth |
| --- | --- |
| CC(C)CCC1C(=O)NC(=O)NC1=O | 100% |
| CC(C)COC(=O)Cc1ccccc1 | 108% |
| NC1CN2CCC1CC2 (stereo not given) | 93% |
| Cc1nc2ccccc2c(=O)n1-c1ccccc1F | 104% |
| N#CCCc1ccccc1 | 98.4% |
| CCCCOC(N)=O | 111% |
| Cc1cc(N(CCCl)CCCl)ccc1/C=N\NC(=O)c1cccnc1 | 72.6% and 84% |
| C[C@]12CCC3[C@@H](C[C@@H]4SC(Nc5ccccc5)=N[C@@]45CC(=O)CC[C@]35C)[C@@H]1CCC2=O (stereo not given in full) | -62.4% (active) |
| COc1ccc2c(c1)c(-c1nc(-c3cn(C)c4ncccc34)cs1)cn2CCCCN1CCOCC1 | 32% |
| O=C(O)c1ccccc1N(CCO)CCCl | 95% |
| COc1cc(-c2ccc(N)c(OC)c2)ccc1N | 100% |
| CO/N=C1\CC[C@]2(C)[C@H]3CC[C@]4(C)C(=O)CC[C@H]4[C@@H]3C[C@@H]3SC(N)=N[C@@]32C1 | 100% |
| CN1CCc2cc3c(cc2C1O)OCO3 (stereo not given) | 100% and 101% |
| O=C(O)C(F)F | 116% |
| CN1[C@@H](CC(=O)c2ccccc2)CCC[C@H]1CC(=O)c1ccccc1 | 97.3% |
| CCC1CCC(=O)O1 (stereo not given) | 105% and 109% |
| O=S1(=O)OCCO1 | 99.2% |
| COC(=O)C1=CCCN(C)C1 | 96.9% |
| Cc1cc(N)ccc1N | 97% |
